Bioassay records (PubChem)
CDC25B CDK2 inh = human CDC25B-CDK2/CyclinA binding inhibition; z-score (concentration not given with the values); hit rate 0.72% among 94,000; HTRF CDC25B-CDK2/CyclinA binding, anti-His/anti-Flag; active compounds read high; AID 1259370; in the data active = z-score above about 3.2
HIV TAR-Tat = HIV-1 TAR-Tat binding disruption | z-score (concentration not given with the values) | hit rate 0.6% among 100,000 | AID 1259389 | HIV-1 TAR RNA, Tat peptide displacement FRET; active compounds read high; active = z-score of 3 or more in at least 2 runs
Each line names hits and unclear results; the compound was inactive in the other large screens. An excerpt weighted towards active compounds, which were near 0.93% of everything screened.

COc1cc2nc(Nc3ccc(C)c(C)c3)nc(N)c2cc1OC	CDC25B CDK2 inh 9.26
Cc1ccc2[nH]cc(NC(=O)NCCN(C)C)c(=O)c2c1	none
O=C(O)c1c[nH]c2ccc(S(=O)(=O)N3CCC(O)CC3)cc2c1=O	none (no result: CDC25B CDK2 inh)
CCCCOC(=O)c1ccc(N2CC(O)=C(c3nc4ccccc4s3)C2=N)cc1	none
O=C(Nc1ccccc1)Nc1ccccc1N1CCOCC1	none (no result: HIV TAR-Tat)
O=c1c2c3c(sc2nnn1CCCOc1ccccc1)CCCC3	none
COc1ccc(C2CC(=O)N3CN(c4ccc(Cl)cc4)CSC3=C2C#N)c(OC)c1 (stereo unspecified)	CDC25B CDK2 inh 5.97
CCOC(=O)c1ccc(N2CSC3=C(C#N)C(c4cccs4)CC(=O)N3C2)cc1 (stereo unspecified)	CDC25B CDK2 inh 7.1
Cc1cc(C)c2c(CC(=O)N(Cc3ccc(C(C)C)cc3)C3CCS(=O)(=O)C3)coc2c1 (stereo unspecified)	none
CCOc1ccc(OCC(=O)Nc2scc(-c3cccs3)c2C(=O)OC)cc1	none
O=C(Nc1cccc([N+](=O)[O-])c1)c1ccc2c(c1)C(=O)N(c1cccc3ccccc13)C2=O	none (no result: HIV TAR-Tat)
Cc1nc(N2CCCC(C(=O)NC3CC3)C2)c2c(C)noc2n1 (stereo unspecified)	HIV TAR-Tat 11 (no result: CDC25B CDK2 inh)
N#Cc1nc(/C=C/c2cccs2)oc1N1CCNCC1	CDC25B CDK2 inh 9.3
C=CCSc1nc2c(c(=O)[nH]1)C(c1cc(F)cc(F)c1)CC(=O)N2 (stereo unspecified)	none
COCCNC(=O)Nc1ccc2sc(NS(=O)(=O)c3ccccc3)nc2c1	none (no result: CDC25B CDK2 inh)
CCCCN(C)c1ncnc2onc(-c3cc(F)cc(F)c3)c12	none (no result: CDC25B CDK2 inh)
O=C(CN1C(=O)c2ccc([N+](=O)[O-])cc2C1=O)Nc1ccc2ccccc2c1	CDC25B CDK2 inh 6.7 (no result: HIV TAR-Tat)
Cc1ccc(CSc2nc(=O)c3c(n2C)NC(=O)CC3c2ccc(O)c(O)c2)cc1 (stereo unspecified)	HIV TAR-Tat 26
O=C(CCc1nc(CSc2nc3ccccc3o2)no1)Nc1ccc(Cl)cc1F	none (no result: CDC25B CDK2 inh)
Cc1ccc2nc(NC3=NCN(CCN4CCOCC4)CN3)nc(C)c2c1	none
C=CCC(CC=C)C1C(=O)Nc2ccccc21 (stereo unspecified)	none
C=CC1=C(C(=O)O)N2C(=O)[C@@H](NC(=O)C(=NOCC(=O)O)c3csc(N)n3)[C@H]2SC1	HIV TAR-Tat 26 (no result: CDC25B CDK2 inh)
Nc1ncc(S(=O)(=O)O)s1	none (no result: HIV TAR-Tat)
CCN1CCN(c2cc(NCCO)c3c4c(onc24)-c2ccccc2C3=O)CC1	HIV TAR-Tat 15.3
CC(=O)Nc1cc2cc(NC(=O)c3c(-c4c(F)cccc4Cl)noc3C)ccc2oc1=O	none (no result: HIV TAR-Tat)
COc1ccc(NS(=O)(=O)c2ccc3c(c2)NC(=O)CO3)cc1Cl	none (no result: CDC25B CDK2 inh)
CC1CCN(c2cc(NCCCN(C)C)c3c4c(onc24)-c2ccccc2C3=O)CC1	HIV TAR-Tat 16.2
Cc1nc(N2CCN(Cc3ccc4c(c3)OCO4)CC2)[nH]c(=O)c1CCC(C)C	none
CC1CCC(NC(=O)C2(C)Cn3c(cc4occc43)C(=O)N2CCN(C)C)CC1 (stereo unspecified)	none (no result: CDC25B CDK2 inh)
COc1ccc(C2Nc3ccccc3-n3cc4c(=O)n(C)c(=O)n(C)c4c32)c(OC)c1 (stereo unspecified)	none
O=C(NCC1CCCO1)c1c[nH]c2ccc(S(=O)(=O)N3CCc4ccccc4C3)cc2c1=O (stereo unspecified)	none (no result: HIV TAR-Tat)
CCCCCn1c(COC)nc2ccccc21	none
Fc1ccc(-c2noc3ncnc(Nc4cccc(Cl)c4)c23)cc1	none (no result: CDC25B CDK2 inh)
O=C(O)CNC(=O)CCCCC(=O)NCC(=O)O	CDC25B CDK2 inh 10 (no result: HIV TAR-Tat)
COc1ccccc1-c1noc(CSc2nnc(C)n2-c2ccc(C)cc2)n1	none
COc1cc2[nH]c3c(=O)n(CCN4CCCCC4C)cnc3c2cc1OC (stereo unspecified)	HIV TAR-Tat 6.38
O=S(=O)(c1cccc(F)c1)N1CCN(Cc2ccc3c(c2)OCO3)CC1	none (no result: HIV TAR-Tat)
Nc1c(-c2nc(-c3ccccc3)cs2)c2ccccn2c1C(=O)c1cccs1	CDC25B CDK2 inh 25
CC(C)N(C1CCCCC1)S(=O)(=O)c1cn(C)cn1	none (no result: CDC25B CDK2 inh)
COC(=O)c1cccc(NC(=O)Nc2ccccc2)c1	none (no result: HIV TAR-Tat)
O=c1[nH]c(SCCCOc2ccc(Cl)cc2)nc2c1CCCC2	none
Cc1cc(C)cc(NC(=O)CSc2nnc3c4c5c(sc4ncn23)CCCC5)c1	none
Cc1ccc(/C=C/c2nn3c(-c4ccco4)nnc3s2)cc1	none
COc1ccc(NC(=O)NC(C)c2c(-n3cccc3)sc(C)c2C)cc1 (stereo unspecified)	none
Cc1ccc(C2CC(=O)N3CN(C4CCCC4)CSC3=C2C#N)cc1 (stereo unspecified)	none
C=CCN1C(=O)NC2C1N(S(C)(=O)=O)CCN2S(C)(=O)=O (stereo unspecified)	none
C=CCNC(=S)Nc1ccc2nc3c4ccccc4c4ccccc4c3nc2c1	CDC25B CDK2 inh 4.68 (no result: HIV TAR-Tat)
O=C(Nc1ccc2c(c1)OCO2)c1ccc(Cn2nc(N3CCN(c4ccccc4)CC3)ccc2=O)o1	HIV TAR-Tat 17.1 (no result: CDC25B CDK2 inh)
COc1cccc(C2NC(=O)c3c(sc4c3CCN(C)C4)N2)c1OC (stereo unspecified)	none
Oc1ccccc1CNc1nc2c(s1)CCc1ccccc1-2	none
